In PubChem BioAssay (NCI):
About 79,000 compounds went through this panel and 15% of them were active in at least one assay; those are over-represented in the sample as a whole. Active and inactive are the calls of the source. Cut-off read from the data, not from the text of the source: active = growth inhibition above about 70%; inactive = the rest.

What was measured:
[1] = NCI Yeast Anticancer Drug Screen. Data for the rad52 strain (AID 147);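 note: 0% = growth of vehicle-treated control cultures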; settings: S. cerevisiae rad52 mutant growth inhibition, hits give high values
How it was run: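 DNA repair-defective yeast; compound exposure; growth scored against vehicle controls.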

[2] = NCI Yeast Anticancer Drug Screen. Data for the rad50EPP+ strain (AID 151);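 note: 0% = growth of vehicle-treated control cultures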; settings: S. cerevisiae rad50 mutant strain, hits give high values
How it was run: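 rad50EPP+ yeast treated with test compounds. Readout: growth vs vehicle control.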

[3] = NCI Yeast Anticancer Drug Screen. Data for the mgt1 strain (AID 153); settings: S. cerevisiae mgt1 mutant growth inhibition, hits give high values
How it was run: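 Growth inhibition relative to vehicle controls was scored for the mgt1 yeast strain after compound exposure.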

[4] = NCI Yeast Anticancer Drug Screen. Data for the rad50 strain (AID 155);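 note: 0% = growth of vehicle-only cultures of the same strain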; settings: S. cerevisiae rad50 strain growth inhibition, hits give high values
How it was run: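 Yeast carrying a defined DNA repair defect were exposed to test compounds, and growth was compared with vehicle-treated controls to give percent inhibition.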

[5] = NCI Yeast Anticancer Drug Screen. Data for the mec2-1 strain (AID 157); settings: S. cerevisiae mec2-1 strain, hits give high values
How it was run: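 Growth inhibition is read against vehicle-treated controls after compound exposure of the mec2-1 yeast strain, which is defective in DNA damage repair or cell cycle control.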

[6] = NCI Yeast Anticancer Drug Screen. Data for the rad14 strain (AID 159);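 note: 0% = growth of vehicle-treated control cultures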; settings: S. cerevisiae rad14 strain growth inhibition, hits give high values
How it was run: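 Yeast cells carrying a defined DNA-repair defect were exposed to compounds, and growth inhibition was calculated relative to vehicle-treated control cultures.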

[7] = NCI Yeast Anticancer Drug Screen. Data for the sgs1 mgt1 strain (AID 161);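 note: 0% = growth of cultures given vehicle only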; settings: S. cerevisiae sgs1 mgt1 strain, hits give high values
How it was run: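 Growth of a repair-deficient yeast mutant was monitored after compound treatment and expressed as inhibition relative to vehicle-treated cultures.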

[8] = NCI Yeast Anticancer Drug Screen. Data for the CLN2oe strain (AID 163);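 note: 0% = growth of vehicle-only control cultures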; settings: S. cerevisiae CLN2oe strain, hits give high values
How it was run: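 Compound-treated yeast; growth vs vehicle ctrl = % inhibition. Genetically altered strain (cell-cycle control).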

[9] = NCI Yeast Anticancer Drug Screen. Data for the cln2 rad14 strain (AID 165);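 note: 0% = growth equal to vehicle treated cultures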; settings: S. cerevisiae cln2 rad14 strain, hits give high values
How it was run: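 Growth inhibition, relative to vehicle-treated controls, is the read-out. The test organism is a yeast strain with defined genetic alterations, cln2 rad14.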

[10] = NCI Yeast Anticancer Drug Screen. Data for the bub3 strain (AID 167); settings: S. cerevisiae bub3 mutant strain, hits give high values
How it was run: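 Compounds were applied to a genetically altered yeast strain carrying a cell-cycle control defect. Growth inhibition was scored against vehicle-treated controls.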

[11] = NCI Yeast Anticancer Drug Screen. Data for the wt2 strain (AID 169);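 note: 0% = growth of vehicle-treated yeast cultures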; settings: S. cerevisiae wt2 strain growth inhibition, hits give high values
How it was run: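 Compound exposure of yeast; growth compared with vehicle controls; inhibition reported.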

[12] = NCI Yeast Anticancer Drug Screen. Data for the mlh1 strain (AID 171);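 note: 0% = growth of vehicle-treated control cultures of the same strain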; settings: S. cerevisiae mlh1 strain growth inhibition, hits give high values
How it was run: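 Compounds are applied to a genetically altered yeast strain, and its growth is compared with that of vehicle-treated cultures to give percent inhibition.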

[13] = NCI Yeast Anticancer Drug Screen. Data for the sgs1 strain (AID 173);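 note: 0% = growth of vehicle-only control cultures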; settings: S. cerevisiae sgs1 mutant, hits give high values
How it was run: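 Compounds applied to genetically altered yeast; growth compared with vehicle-treated cultures to give % inhibition.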

[14] = NCI Yeast Anticancer Drug Screen. Data for the mlh1 rad18 strain (AID 175); settings: S. cerevisiae mlh1 rad18 strain growth inhibition, hits give high values
How it was run: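 Cells of a genetically altered yeast strain, deficient in DNA damage repair, were treated with compound. Their growth was then compared with that of vehicle-treated cultures to give inhibition.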

[15] = NCI Yeast Anticancer Drug Screen. Data for the wt1 strain (AID 149);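 note: 0% = growth of vehicle-treated wt1 cultures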; settings: S. cerevisiae wt1 strain (SPY 50644) growth inhibition, hits give high values
How it was run: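 Yeast wt1 strain exposed to compounds; growth inhibition measured relative to vehicle-treated controls.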

[16] = NCI Yeast Anticancer Drug Screen. Data for the rad18 strain (AID 177); settings: S. cerevisiae rad18 mutant growth inhibition, hits give high values
How it was run: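 Compounds are applied to a repair-deficient yeast strain, and growth is compared with that of vehicle-treated cultures to give percent inhibition.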

[17] = at 5.0 µM (retest, dose inferred, filed as 0.5)
[18] = at 50.0 µM (retest, dose inferred, filed as 5.0)

Measured: growth inhibition

CCOC(=O)c1cc([N+](=O)[O-])cc([N+](=O)[O-])c1Sc1ncnc2nc[nH]c12
active: [1]; at 100.0 µM 95% | [2]; at 100.0 µM 82% | [3]; at 33.0 µM 83% | [3]; at 100.0 µM 98% | [4]; [18] 75% | [4]; at 100.0 µM 96% | [5]; at 100.0 µM 97% | [6]; at 100.0 µM 97% | [7]; [18] 75% | [8]; at 100.0 µM 97% | [9]; at 50.0 µM 77.2% | [10]; at 33.0 µM 70% | [10]; [18] 70% | [10]; at 100.0 µM 96% | [11]; at 100.0 µM 96% | [12]; at 33.0 µM 85% | [12]; at 100.0 µM 97% | [13]; at 33.0 µM 74% | [13]; at 100.0 µM 96% | [14]; [18] 89% | [14]; at 50.0 µM 78.5%
inactive: [1]; at 1.2 µM 13% | [1]; at 3.7 µM 2% | [1]; at 11.0 µM 11% | [1]; at 33.0 µM 62% | [2]; at 1.2 µM -6% | [2]; at 3.7 µM -11% | [2]; at 11.0 µM 13% | [2]; at 33.0 µM 62% | [3]; at 1.2 µM -17% | [3]; at 3.7 µM -18% | [3]; at 11.0 µM -8% | [4]; at 1.2 µM -15% | [4]; at 3.7 µM -15% | [4]; [17] 36% | [4]; at 11.0 µM 1% | [4]; at 33.0 µM 68% | [4]; at 50.0 µM 36% | [5]; at 1.2 µM -33% | [5]; at 3.7 µM -28% | [5]; [17] 22% | [5]; at 11.0 µM -2% | [5]; at 33.0 µM 65% | [5]; [18] 69% | [5]; at 50.0 µM 60% | [6]; at 1.2 µM -30% | [6]; at 3.7 µM -21% | [6]; at 11.0 µM -9% | [6]; at 33.0 µM 66% | [7]; [17] 52% | [7]; at 50.0 µM 62% | [8]; at 1.2 µM -19% | [8]; at 3.7 µM -33% | [8]; at 11.0 µM -23% | [8]; at 33.0 µM 54% | [9]; [17] 5% | [9]; [18] -16% | [10]; at 1.2 µM -26% | [10]; at 3.7 µM -12% | [10]; [17] 38% | [10]; at 11.0 µM -11% | [10]; at 50.0 µM 59.5% | [11]; at 1.2 µM -29% | [11]; at 3.7 µM -22% | [11]; at 11.0 µM -24% | [11]; at 33.0 µM 18% | [12]; at 1.2 µM -31% | [12]; at 3.7 µM 2% | [12]; at 11.0 µM 2% | [13]; at 1.2 µM -11% | [13]; at 3.7 µM -5% | [13]; at 11.0 µM 2% | [14]; [17] 42%

CCN(CC)CCNc1ccc([N+](=O)[O-])c2nc3ccc(OC)cc3c(N)c12
active: [1]; at 33.0 µM 74% | [1]; at 100.0 µM 90% | [3]; at 100.0 µM 73% | [4]; at 33.0 µM 79% | [4]; [18] 89% | [4]; at 100.0 µM 93% | [6]; at 100.0 µM 88% | [11]; at 100.0 µM 70% | [12]; at 100.0 µM 85% | [13]; at 100.0 µM 82% | [14]; [18] 86% | [16]; at 100.0 µM 86%
inactive: [1]; at 1.2 µM -23% | [1]; at 3.7 µM -13% | [1]; at 11.0 µM 19% | [15]; at 1.2 µM -8% | [15]; at 3.7 µM -14% | [15]; at 11.0 µM -17% | [15]; at 33.0 µM -6% | [15]; at 100.0 µM 54% | [3]; at 1.2 µM -20% | [3]; at 3.7 µM -20% | [3]; at 11.0 µM -16% | [3]; at 33.0 µM 15% | [4]; at 1.2 µM -3% | [4]; at 3.7 µM -2% | [4]; [17] 13% | [4]; at 11.0 µM 35% | [4]; at 50.0 µM 48.4% | [5]; at 1.2 µM -24% | [5]; at 3.7 µM -19% | [5]; [17] -5% | [5]; at 11.0 µM -8% | [5]; at 33.0 µM 5% | [5]; [18] 21% | [5]; at 50.0 µM -26.1% | [5]; at 100.0 µM 42% | [6]; at 1.2 µM -34% | [6]; at 3.7 µM -29% | [6]; at 11.0 µM -19% | [6]; at 33.0 µM 28% | [7]; [17] -12% | [7]; [18] 48% | [7]; at 50.0 µM 58.4% | [9]; [17] 3% | [9]; [18] 33% | [9]; at 50.0 µM 6.25% | [10]; at 1.2 µM -23% | [10]; at 3.7 µM -16% | [10]; [17] -24% | [10]; at 11.0 µM -36% | [10]; at 33.0 µM -17% | [10]; [18] 18% | [10]; at 50.0 µM -0.6% | [10]; at 100.0 µM 64% | [11]; at 1.2 µM 15% | [11]; at 3.7 µM 6% | [11]; at 11.0 µM 10% | [11]; at 33.0 µM 28% | [12]; at 1.2 µM -2% | [12]; at 3.7 µM 4% | [12]; at 11.0 µM 5% | [12]; at 33.0 µM 27% | [13]; at 1.2 µM -8% | [13]; at 3.7 µM -9% | [13]; at 11.0 µM -16% | [13]; at 33.0 µM 10% | [14]; [17] -22% | [14]; at 50.0 µM 68% | [16]; at 1.2 µM 1% | [16]; at 3.7 µM 4% | [16]; at 11.0 µM 7% | [16]; at 33.0 µM 23%

Cc1ccc2ccc3cccc4ccc1c2c34
inactive: [1]; at 1.2 µM -1% | [1]; at 3.7 µM 0% | [1]; at 11.0 µM 5% | [1]; at 33.0 µM 23% | [1]; at 100.0 µM 27% | [15]; at 1.2 µM -2% | [15]; at 3.7 µM -2% | [15]; at 11.0 µM -3% | [15]; at 33.0 µM 2% | [15]; at 100.0 µM 15% | [2]; at 1.2 µM -2% | [2]; at 3.7 µM 4% | [2]; at 11.0 µM 20% | [2]; at 33.0 µM 33% | [2]; at 100.0 µM 31% | [4]; at 1.2 µM 4% | [4]; at 3.7 µM 49% | [4]; [17] -1% | [4]; at 11.0 µM 21% | [4]; at 33.0 µM 37% | [4]; [18] 41% | [4]; at 50.0 µM 25.6% | [4]; at 100.0 µM 66% | [5]; at 1.2 µM -1% | [5]; at 3.7 µM 0% | [5]; [17] 3% | [5]; at 11.0 µM 2% | [5]; at 33.0 µM 13% | [5]; [18] 12% | [5]; at 50.0 µM 4.75% | [5]; at 100.0 µM 26% | [6]; at 1.2 µM 1% | [6]; at 3.7 µM 0% | [6]; at 11.0 µM 3% | [6]; at 33.0 µM 14% | [6]; at 100.0 µM 23% | [7]; [17] -3% | [7]; [18] 20% | [7]; at 50.0 µM 10.6% | [8]; at 1.2 µM -7% | [8]; at 3.7 µM -2% | [8]; at 11.0 µM -4% | [8]; at 33.0 µM -13% | [8]; at 100.0 µM 13% | [9]; [17] -3% | [9]; [18] 6% | [9]; at 50.0 µM 14.2% | [10]; at 1.2 µM -1% | [10]; at 3.7 µM 0% | [10]; [17] 2% | [10]; at 11.0 µM 2% | [10]; at 33.0 µM 26% | [10]; [18] 44% | [10]; at 50.0 µM 61.5% | [10]; at 100.0 µM 58% | [11]; at 1.2 µM -1% | [11]; at 3.7 µM 7% | [11]; at 11.0 µM -3% | [11]; at 33.0 µM -2% | [11]; at 100.0 µM 18% | [13]; at 1.2 µM -3% | [13]; at 3.7 µM -1% | [13]; at 11.0 µM 2% | [13]; at 33.0 µM 23% | [13]; at 100.0 µM 42% | [14]; [17] -3% | [14]; [18] 52% | [16]; at 1.2 µM -4% | [16]; at 3.7 µM 0% | [16]; at 11.0 µM 11% | [16]; at 33.0 µM 60%
active: [14]; at 50.0 µM 70.3% | [16]; at 100.0 µM 82%
